Our source for the composite z-score values is PubChem BioAssay.

Molecules are shown by their SMILES.

The target in the experiment is Torsin-1A (Homo sapiens) (UniProt O14656). The experiment is described as follows: small-molecule binders of mutant TOR1A in lysate, primary screen, cell lysate, small-molecule microarray, COS7 lysate, 635/667 nm fluorescence (AID 1150).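 Further: score pools 667 nm emission and signal to noise measuring lysate protein binding.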 Particulars: COS7 hTOR1A mutant lysate, 635 nm fluorescence, higher = more signal.
Sequence of Torsin-1A (Homo sapiens) (O14656 whole entry, looked up): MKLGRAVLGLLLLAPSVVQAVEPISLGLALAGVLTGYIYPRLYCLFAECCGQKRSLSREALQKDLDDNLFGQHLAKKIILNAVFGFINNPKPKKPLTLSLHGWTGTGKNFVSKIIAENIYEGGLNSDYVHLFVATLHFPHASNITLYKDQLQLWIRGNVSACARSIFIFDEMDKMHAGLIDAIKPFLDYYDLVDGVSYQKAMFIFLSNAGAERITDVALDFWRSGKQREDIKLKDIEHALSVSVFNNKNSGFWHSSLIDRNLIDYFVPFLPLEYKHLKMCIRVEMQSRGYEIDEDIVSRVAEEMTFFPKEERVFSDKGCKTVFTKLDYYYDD
In turn, `COc1ccc([Si](C)(C)[C@@H]2[C@@H](CCO)O[C@]3(C(=O)N(Cc4cccc(N5CCOC5=O)c4)c4ccccc43)[C@H]2C)cc1` came in with a composite z-score of 0.226.

Take `CCOC(=O)C1=CC[C@H]2C(=O)N(c3ccccc3)C(=O)[C@@H]12`: the composite z-score came out at 1.08.

For `CCOC(=O)C[C@H]1[C@H](OC(=O)c2ccc(C(=O)c3ccccc3)cc2)[C@@H](NC(=O)Cc2ccc(OC)cc2)c2cc(OCCCO)ccc2N1C(=O)c1ccc2ccccc2n1`, the composite z-score was found to be 0.561.

`COC(=O)[C@@]1(Cc2ccc(F)cc2)[C@H]2c3cc(C(=O)N(C)C)n(Cc4cc(C)n(C)n4)c3C[C@H]2CN1C(=O)c1ccccc1` came in with a composite z-score of 0.0322.

`CCCC[C@@H]1C[C@H]1[C@@H](NC(=O)c1cccnc1)c1ccc(Cl)cc1`: the composite z-score was -0.419.

As to `[N-]=[N+]=Nc1ccccc1C[C@@]1(C(=O)N2CCCCC2)N=C(c2ccc(OCCCO)cc2)O[C@@H]1c1ccccc1N=[N+]=[N-]`, the composite z-score was 0.585.

In turn, `C=CCC(OC(C)=O)[C@@H]1[C@@H](N(Cc2ccc(-c3cccc(C(F)(F)F)c3)o2)C(=O)c2cccc3ccccc23)c2cc(OCCCO)ccc2N1C(=O)Cc1ccc2ccccc2c1` (stereo partly specified) had a composite z-score of -0.361.

Consider `CCCCN1CC=CC23O[C@@H]4C=CCOC(=O)[C@@H]4[C@H]2C(=O)N(CCCCCCO)[C@@H]3C1=O` (stereo partly specified), for which the composite z-score was -0.748.

`O=C1C2C=CC(C(O)C=Cc3ccc([N+](=O)[O-])cc3)N(n3cnnc3)C2C(=O)N1Cc1ccccc1` (stereo unspecified) showed a composite z-score of 2.16.

With `O=C1[C@H]2C=C(Br)[C@H](C[C@@H]2OCCCCCCO)[C@@]12CO2`, the composite z-score was 0.12.

`CCCCCCCCCCC(O)C1C=CC2C(=O)NC(=O)C2N1Nc1ccc(Cl)cc1Cl` (stereo unspecified) showed a composite z-score of 0.0193.

On to `C=CC1c2cc(O)c(OC)cc2CCN1Cc1cccc(OC(F)(F)F)c1` (stereo unspecified), for which the composite z-score turned out to be 0.88.

In turn, `CC(C)[Si](C#C[Si](C(C)C)(C(C)C)C(C)C)(O[C@H](C)c1cn(Cc2ccccc2)nn1)C(C)C` showed a composite z-score of 0.5.

`O=C1O[C@H](c2ccccc2)[C@H](c2ccccc2)N2[C@H]1[C@@H](C(=O)NC[C@H](O)c1ccccc1)[C@]1(C(=O)Nc3ccc(C#CC4=CCCCC4)cc31)[C@H]2c1ccccc1OCCO` displayed a composite z-score of 0.223.

Compound `COc1ccc(-c2cc3c(c(Cc4ccccc4)n2)[Si](C(C)C)(C(C)C)OC3)cn1` showed a composite z-score of -0.729.

In turn, `C=CCC(OC(C)=O)[C@@H]1[C@@H](N(Cc2ccc(-c3cccc(C(F)(F)F)c3)o2)C(=O)Cc2ccc(OC)cc2)c2cc(OCCCO)ccc2N1C(=O)c1ccc2ccccc2c1` (stereo partly specified) displayed a composite z-score of 0.168.

Compound `CCC(CC)C(O)C1C=CC2C(=O)N(c3ccccc3)C(=O)C2N1Nc1ccccc1` (stereo unspecified) gave a composite z-score of 0.423.

In the case of `CN1C(=O)C2C=CC(C(O)c3c(F)cccc3Cl)N(NC(=O)OC(C)(C)C)C2C1=O` (stereo unspecified), the composite z-score was 0.591.

With `C=C[C@H](C)[C@@H](OC(=O)Nc1ccc(SC)cc1)c1ccc(O)c2ccccc12`, the composite z-score stood at 0.165.

Turning to `COc1ccccc1CN1C(=O)c2ccccc2[C@@H](C(=O)NCc2ccccc2)[C@@H]1c1ccc(CO)cc1`, the composite z-score amounted to 0.48.

`O=C1OCC=C[C@H]2OC34C=CCN(Cn5nnc6ccccc65)C(=O)[C@H]3N(CCCCCO)C(=O)[C@@H]4[C@@H]12` (stereo partly specified) displayed a composite z-score of -1.08.

For `Cc1ccc(S[C@]2(C(=O)NCC(C)C)CC(=O)N(Cc3cc(C(F)(F)F)cc(C(F)(F)F)c3)[C@@H]2c2ccc(CO)cc2)cc1`, the composite z-score turned out to be 0.118.

Consider `CS(=O)(=O)CCOC(=O)C1=CC(CCCO)=CC(C2CC2)N(Cc2cc3c(cc2Br)OCO3)C=C1C(=O)OCCS(C)(=O)=O` (stereo unspecified), for which the composite z-score worked out at 1.03.

On to `C=CCOC(=O)[C@H]1[C@@H]2C(=O)O[C@@H](c3ccccc3)[C@@H](c3ccccc3)N2[C@@H](c2ccc(OCCOC(=O)[C@H]3C[C@H]4C(=O)N[C@@H](CCCCN(C)C)C(=O)N4[C@H]3c3cccc(OCCO)c3)cc2)[C@]12C(=O)Nc1ccc(I)cc12`, for which the composite z-score was found to be 0.629.

As for `COc1ccc([Si](C)(C)[C@H]2[C@H](CC(=O)N3CCC[C@H]3CO)O[C@@]3(C(=O)N(Cc4cccc(N5CCOC5=O)c4)c4ccccc43)[C@@H]2C)cc1`, the composite z-score came to 0.58.

Consider `O=C1OCCC=C[C@H]2OC34C=CCN(c5ccc(Cl)cc5)C(=O)[C@H]3N(CCCO)C(=O)[C@@H]4C12` (stereo partly specified), for which the composite z-score was -1.56.

The compound `COc1ccc(C(O)C2C=CC3C(=O)N(C)C(=O)C3N2N(c2ccccc2)c2ccccc2)c2ccccc12` (stereo unspecified) had a composite z-score of 0.526.

Take `COCC(=C=CC[C@H](O)c1cccc(OCCO)c1)CCO`: the composite z-score was -0.434.

Take `CC[C@@H]1C=C(C(=O)O)[C@H](c2ccc(C)cc2)N1S(=O)(=O)c1ccc(C)cc1`: the composite z-score was 0.247.

Consider `O=C1NC(=O)C2C1C=CC(C(O)C1CC=CCC1)N2Nc1ccccn1` (stereo unspecified), for which the composite z-score was -0.0899.

On to `COc1ccc(C(=O)Nc2cccc(CN3C(=O)[C@]4(O[C@H](CCn5cc(CCO)nn5)[C@@H]([Si](C)(C)c5ccc(OC)cc5)[C@@H]4C)c4ccccc43)c2)cc1`, for which the composite z-score came out at 0.359.

Regarding `CS(=O)(=O)CCOC(=O)C1=CC(CCCO)=CC(c2ccc(CN3CCCC3)cc2)N(Cc2cccc(OC(F)(F)F)c2)C=C1C(=O)OCCS(C)(=O)=O` (stereo unspecified), the composite z-score worked out at 1.33.

As to `COC(=O)c1c2oc(c1C(=O)OC)C(=O)N[C@@H](C(C)C)Cn1cc(nn1)C1(CCCCC1)NC(=O)N[C@H](CO)CC2`, the composite z-score was found to be 0.48.

As for `O=C1O[C@@H](c2ccccc2)[C@@H](c2ccccc2)N2[C@@H](c3ccc(OCCO)cc3)[C@]3(C(=O)Nc4ccc(C#CCCO)cc43)[C@@H](C(=O)NC[C@H](O)c3ccccc3)[C@H]12`, the composite z-score stood at 0.652.

`CC(c1ccccc1)C(O)C1C=CC2C(=O)N(c3ccccc3)C(=O)C2N1Nc1ccccc1` (stereo unspecified) displayed a composite z-score of 1.07.

As to `CC1CC/C=C\[C@H]2OC34C=CCN(Cc5ccccc5)C(=O)[C@H]3N(C(C)CO)C(=O)[C@@H]4C2C(=O)O1` (stereo partly specified), the composite z-score is -0.119.
